Inconclusive results are not listed. The source made the active and inactive calls. The call rests on the fitted dose curve; in most records, active means well fitted curve in the direction sought with a large enough effect in the repeat runs; inconclusive means weak or mixed curves; inactive means no such curve, though single readings can be large; an effect the other way counts as inactive or inconclusive.
Key:
[1] = qHTS RealTime-Glo MT Cell Viability Assay in HEK293 cells - 16 hour (AID 1224872); further: nearly all actives have a fitted effect of over 50% in size; further: potency means the concentration at half of the fitted maximal effect; on activity change, negative = cytotoxicity: top concentration of the series differs between compounds
In short: (§1)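 Assay medium contained NanoLuc luciferase plus cell-permeant prosubstrate, added with HEK293 cells at 600 cells/well. After 5 h at 37 C/5% CO2 compounds were added; plates stayed at 37 C for 40 h with serial luminescence reads.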

[2] = qHTS RealTime-Glo MT Cell Viability Assay in HepG2 cells - 8 hour (AID 1224873); further: nearly all actives have a fitted effect of over 55% in size; further: potency means the concentration at half of the fitted maximal effect
In short: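 HepG2 cells (600/well) mixed with RealTime-Glo MT reagent, settled 5 h at 37 C/5% CO2 before compound addition. Nonlytic NanoLuc luminescence from viable-cell prosubstrate reduction read repeatedly during 40 h treatment at 37 C.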

[3] = qHTS RealTime-Glo MT Cell Viability Assay in HEK293 cells - 40 hour (AID 1224874); conditions: RealTime-Glo luminescence; max response: stronger effect = lower value; further: nearly all actives have a fitted effect of over 50% in size; further: potency means the concentration at half of the fitted maximal effect
In short: (§2)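 600 HEK293 cells per well, dispensed already mixed with RealTime-Glo MT reagents. Compound dosing came 5 h later. The same wells were read for luminescence at 0, 8, 16, 24, 32 and 40 h of exposure at 37 C.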

[4] = A CellTox Green Cytotoxicity Assay to monitor cytotoxicity in HEK293 cells - 24 hour (AID 1224875); further: nearly all actives have a fitted effect of over 45% in size; further: potency means the concentration at half of the fitted maximal effect; on activity change: series mostly up to about 77 µM
In short: (§3)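 Dead-cell fluorescence measured kinetically: asymmetric cyanine dye, HEK293, 600 cells/well, 5 h settle, 23 nL cpd/DMSO, 37 C, reads 0–40 h every 8 h.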

[5] = A CellTox Green Cytotoxicity Assay to monitor cytotoxicity in HepG2 cells - 16 hour (AID 1224876); further: nearly all actives have a fitted effect of over 45% in size; further: potency means the concentration at half of the fitted maximal effect
In short: (§4)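 First, HepG2 cells (600/well) mixed with reagent were plated; second, after 5 h at 37 C they received compounds via pintool; third, fluorescence was measured at 0 h through 40 h at 8 h intervals.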

[6] = qHTS RealTime-Glo MT Cell Viability Assay in HepG2 cells - 32 hour (AID 1224877); further: nearly all actives have a fitted effect of over 55% in size; further: potency means the concentration at half of the fitted maximal effect
In short: (§5)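 qHTS, HepG2, 600 cells/well, RealTime-Glo (NanoLuc + prosubstrate) added with cells; 5 h preincubation; DMSO compound addition; 37 C; luminescence at 0/8/16/24/32/40 h.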

[7] = A CellTox Green Cytotoxicity Assay to monitor cytotoxicity in HepG2 cells - 24 hour (AID 1224878); further: nearly all actives have a fitted effect of over 45% in size; further: potency means the concentration at half of the fitted maximal effect
In short: as §4

[8] = A CellTox Green Cytotoxicity Assay to monitor cytotoxicity in HepG2 cells - 40 hour (AID 1224879); further: nearly all actives have a fitted effect of over 40% in size; further: potency means the concentration at half of the fitted maximal effect
In short: as §4

[9] = qHTS RealTime-Glo MT Cell Viability Assay in HEK293 cells - 0 hour (AID 1224880); further: top concentration of the series differs between compounds; nearly all actives have a fitted effect of over 45% in size
In short: as §2

[10] = A CellTox Green Cytotoxicity Assay to monitor cytotoxicity in HEK293 cells - 32 hour (AID 1224881); further: nearly all actives have a fitted effect of over 40% in size; further: potency means the concentration at half of the fitted maximal effect
In short: as §3

[11] = A CellTox Green Cytotoxicity Assay to monitor cytotoxicity in HepG2 cells - 0 hour (AID 1224882); further: nearly all actives have a fitted effect of over 35% in size
In short: as §4

[12] = A CellTox Green Cytotoxicity Assay to monitor cytotoxicity in HepG2 cells - 32 hour (AID 1224883); further: nearly all actives have a fitted effect of over 50% in size; further: potency means the concentration at half of the fitted maximal effect
In short: as §4

[13] = A CellTox Green Cytotoxicity Assay to monitor cytotoxicity in HEK293 cells - 8 hour (AID 1224884); further: nearly all actives have a fitted effect of over 35% in size; further: potency means the concentration at half of the fitted maximal effect
In short: as §3

[14] = qHTS RealTime-Glo MT Cell Viability Assay in HepG2 cells - 16 hour (AID 1224885); further: nearly all actives have a fitted effect of over 50% in size; further: potency means the concentration at half of the fitted maximal effect
In short: as §5

[15] = qHTS RealTime-Glo MT Cell Viability Assay in HEK293 cells - 24 hour (AID 1224886); further: nearly all actives have a fitted effect of over 50% in size; further: potency means the concentration at half of the fitted maximal effect; on activity change, negative = cytotoxicity: top concentration of the series differs between compounds
In short: as §1

[16] = qHTS RealTime-Glo MT Cell Viability Assay in HEK293 cells - 8 hour (AID 1224887); further: nearly all actives have a fitted effect of over 50% in size; further: potency means the concentration at half of the fitted maximal effect; on activity change, negative = cytotoxicity: top concentration of the series differs between compounds
In short: as §2

[17] = A CellTox Green Cytotoxicity Assay to monitor cytotoxicity in HEK293 cells - 16 hour (AID 1224888); further: nearly all actives have a fitted effect of over 35% in size; further: potency means the concentration at half of the fitted maximal effect
In short: as §3

[18] = qHTS RealTime-Glo MT Cell Viability Assay in HepG2 cells - 0 hour (AID 1224889); further: nearly all actives have a fitted effect of over 50% in size
In short: as §5

[19] = A CellTox Green Cytotoxicity Assay to monitor cytotoxicity in HepG2 cells - 8 hour (AID 1224890); further: nearly all actives have a fitted effect of over 45% in size; further: potency means the concentration at half of the fitted maximal effect
In short: as §4

[20] = qHTS assay to identify small molecule antagonists of the estrogen receptor alpha (ER-alpha) signaling pathway using the BG1 cell line in the presence of 0.1 nM 17-beta-estradiol - cell viability counter screen (AID 1259241); further: nearly all actives have a fitted effect of over 40% in size; further: potency means the concentration at half of the fitted maximal effect
In short: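 Measures cytotoxicity alongside the ER-alpha antagonist readout: VM7Luc4E2 cells, charcoal-stripped serum, 0.1 nM 17beta-estradiol final, 22 hr compound incubation at 37C, CellTiter-Fluor fluorescence.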
On the % scale 0 is the no-effect control and ±100 the full control effect.

CCCCCCC[CH2][Sn]([Cl])([Cl])[CH2]CCCCCCC
inactive: Potency [1] | Potency [2] | max response [3] -19.1% | Potency [4] | Potency [5] | Potency [6] | Potency [7] | Potency [8] | Potency [9] | Potency [10] | Potency [11] | Potency [12] | Potency [13] | Potency [14] | Potency [15] | Potency [16] | Potency [17] | Potency [18] | Potency [19] | Potency [20]

CC(=O)[O-].CC(=O)[O-].[Co+2]
inactive: Potency [1] | Potency [2] | max response [3] 8.26% | Potency [4] | Potency [5] | Potency [6] | Potency [7] | Potency [8] | Potency [9] | Potency [10] | Potency [11] | Potency [13] | Potency [14] | Potency [15] | Potency [16] | Potency [17] | Potency [18] | Potency [19]

OCC(Br)CBr (stereo not drawn)
inactive: Potency [1] | Potency [2] | max response [3] -11.1% | Potency [4] | Potency [5] | Potency [6] | Potency [7] | Potency [8] | Potency [9] | Potency [10] | Potency [11] | Potency [13] | Potency [14] | Potency [15] | Potency [16] | Potency [17] | Potency [18] | Potency [19] | Potency [20]

CC[C@H](C)[C@H]1O[C@]2(C=C[C@@H]1C)C[C@@H]1C[C@@H](C/C=C(\C)[C@@H](O[C@H]3C[C@H](OC)[C@@H](O[C@H]4C[C@H](OC)[C@@H](NC)[C@H](C)O4)[C@H](C)O3)[C@@H](C)/C=C/C=C3\CO[C@@H]4[C@H](O)C(C)=C[C@@H](C(=O)O1)[C@]34O)O2
active: Potency [1] 6.92 µM | Potency [2] 15.5 µM | Potency [3] 4.36 µM | Potency [4] 13.8 µM | Potency [5] 15.5 µM | Potency [6] 9.77 µM | Potency [7] 11 µM | Potency [8] 9.77 µM | Potency [10] 12.3 µM | Potency [12] 11 µM | Potency [13] 13.8 µM | Potency [14] 12.3 µM | Potency [15] 5.49 µM | Potency [16] 8.71 µM | Potency [17] 15.5 µM | Potency [19] 17.4 µM | Potency [20] 15.4 µM
inactive: Potency [9] | Potency [11] | Potency [18]

CCCCN(CCCC)C(=S)[S-].CCCCN(CCCC)C(=S)[S-].[Ni+2]
inactive: Potency [1] | Potency [2] | max response [3] -23% | Potency [4] | Potency [5] | Potency [6] | Potency [7] | Potency [8] | Potency [9] | Potency [10] | Potency [11] | Potency [12] | Potency [13] | Potency [14] | Potency [15] | Potency [16] | Potency [17] | Potency [18] | Potency [19] | Potency [20]

Clc1c(Cl)c(Cl)c(Cl)c(Cl)c1Cl
inactive: activity change, negative = cytotoxicity [1] 3.93% [at 6.97 µM] | viability change, negative = cytotoxic [2] 1.69% [at 6.97 µM] | max response [3] 8.77% | activity change [4] -16.1% [at 6.97 µM, stronger effect = higher value] | cytotoxicity increase [5] 0.26% [at 6.97 µM] | activity change, negative = cytotoxic [6] 0.7% [at 6.97 µM] | cytotoxicity [7] 0.224% [at 6.97 µM] | cytotoxicity increase [8] -0.205% [at 6.97 µM] | activity change, negative = cytotoxicity [9] 2.6% [at 6.97 µM] | cytotoxicity increase [10] -13.5% [at 6.97 µM] | cytotoxicity [11] 1.34% [at 6.97 µM] | cytotoxicity increase [12] -1.01% [at 6.97 µM] | activity change, negative = cytotoxic [14] -0.903% [at 6.97 µM] | activity change, negative = cytotoxicity [15] 2.9% [at 6.97 µM] | activity change, negative = cytotoxicity [16] 4.5% [at 6.97 µM] | activity change [17] -13.4% [at 6.97 µM, stronger effect = higher value] | activity change, negative = cytotoxicity [18] 6.05% [at 6.97 µM] | cytotoxicity increase [19] 1.99% [at 6.97 µM] | activity change, negative = cytotoxicity [20] 2.59% [at 8.39 µM]

COc1cnc(OC)n2nc(NS(=O)(=O)c3c(OCC(F)F)cccc3C(F)(F)F)nc12
inactive: Potency [1] | Potency [2] | max response [3] 16.5% | Potency [4] | Potency [5] | Potency [6] | Potency [7] | Potency [8] | Potency [9] | Potency [10] | Potency [11] | Potency [12] | Potency [13] | Potency [14] | Potency [15] | Potency [16] | Potency [17] | Potency [19] | Potency [20]

CC(C)=CC1C(C(=O)OC(C#N)c2cccc(Oc3ccccc3)c2)C1(C)C (stereo not drawn)
inactive: Potency [1] | Potency [2] | max response [3] -3.44% | Potency [4] | Potency [5] | Potency [6] | Potency [7] | Potency [8] | Potency [9] | Potency [10] | Potency [11] | Potency [13] | Potency [14] | Potency [15] | Potency [16] | Potency [17] | Potency [18] | Potency [19] | Potency [20]

CC(C)NCC(O)c1ccccc1Cl (stereo not drawn)
inactive: Potency [1] | Potency [2] | max response [3] 1.74% | Potency [4] | Potency [5] | Potency [6] | Potency [7] | Potency [8] | Potency [9] | Potency [10] | Potency [11] | Potency [13] | Potency [14] | Potency [15] | Potency [16] | Potency [17] | Potency [18] | Potency [19] | Potency [20]

COP(=O)(OC)Oc1ccc([N+](=O)[O-])cc1
inactive: Potency [1] | Potency [2] | max response [3] -20.5% | Potency [4] | Potency [5] | Potency [6] | Potency [7] | Potency [8] | Potency [9] | Potency [10] | Potency [11] | Potency [12] | Potency [13] | Potency [14] | Potency [15] | Potency [16] | Potency [17] | Potency [19]

CN1CCc2cc3c(cc2C1O)OCO3 (stereo not drawn)
inactive: Potency [1] | Potency [2] | max response [3] 1.96% | Potency [4] | Potency [5] | Potency [6] | Potency [7] | Potency [8] | Potency [9] | Potency [10] | Potency [11] | Potency [14] | Potency [15] | Potency [16] | Potency [17] | Potency [18] | Potency [19]

CC1CN1 (stereo not drawn)
inactive: Potency [1] | Potency [2] | max response [3] 6.11% | Potency [4] | Potency [5] | Potency [6] | Potency [7] | Potency [8] | Potency [9] | Potency [10] | Potency [12] | Potency [13] | Potency [14] | Potency [15] | Potency [16] | Potency [17] | Potency [18] | Potency [19] | Potency [20]

CCCC[N+]1(C)CCCC1 (tested in a mixture with another compound)
inactive: Potency [1] | Potency [2] | max response [3] 8.56% | Potency [4] | Potency [5] | Potency [6] | Potency [7] | Potency [8] | Potency [9] | Potency [10] | Potency [11] | Potency [14] | Potency [15] | Potency [16] | Potency [18] | Potency [19]
